In PubChem BioAssay AID1159580 (chemical genetic matrix, 2015):
In all, about 5,500 compounds went through this assay and about 2,000 (36%) were called active. Another 18% or so got no clear call; they are omitted. Rule as the data show it: active = normalized growth mostly below about 0.91 (no sharp cut-off); inconclusive = no clear call, values can overlap the other calls; inactive = mostly above about 0.92. Some of the results follow.

Test: chemical genetic growth profiling, strain panel (AID 1159580);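 also: tested at 20 µM; growth read once vehicle control cultures reached saturation at 30 °C; 1 = growth at the plate median or of vehicle wells; lower values mean less growth of the strain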
Conditions: growth OD
[1] = S. cerevisiae deletion strains, locus YDR150W, strain NUM1, stronger effect = lower value
[2] = S. cerevisiae deletion strains, locus YGR078C, strain PAC10, stronger effect = lower value
[3] = S. cerevisiae deletion strains, locus YGR229C, strain SMI1, stronger effect = lower value
[4] = S. cerevisiae deletion strains, locus YMR263W, strain SAP30, stronger effect = lower value
[5] = S. cerevisiae deletion strains, locus YMR307W, strain GAS1, stronger effect = lower value
[6] = S. cerevisiae deletion strains, locus YNL128W, strain TEP1, stronger effect = lower value
[7] = S. cerevisiae deletion strains, locus YNL153C, strain GIM3, stronger effect = lower value
[8] = S. cerevisiae deletion strains, locus YPL055C, strain LGE1, stronger effect = lower value
[9] = S. cerevisiae deletion strains, locus YDL101C, strain DUN1, stronger effect = lower value
[10] = S. cerevisiae deletion strains, locus YHR030C, strain SLT2, stronger effect = lower value

Measured: normalized growth

O=C1C2C=CC=CC2=NC(=S)N1CCN1CCC(=C(c2ccc(F)cc2)c2ccc(F)cc2)CC1 (stereo unspecified)
inactive: S. cerevisiae deletion strains, locus YAL040C, strain CLN3, stronger effect = lower value 0.896 | S. cerevisiae deletion strains, locus YCL061C, strain MRC1 (second series), stronger effect = lower value 1.01 | [1] 1 | S. cerevisiae deletion strains, locus YDR363W, strain ESC2, stronger effect = lower value 0.951 | S. cerevisiae deletion strains, locus YER002W, strain NOP16, stronger effect = lower value 1.04 | [4] 0.985 | [6] 1.06 | S. cerevisiae deletion strains, locus YNL197C, strain WHI3, stronger effect = lower value 1.08 | S. cerevisiae deletion strains, locus YNL224C, strain SQS1, stronger effect = lower value 1.02 | [8] 1.03
active: [2] 0.857 | [3] 0.717 | [5] 0.707 | [7] 0.578 | S. cerevisiae deletion strains, locus YOR083W, strain WHI5 (second series), stronger effect = lower value 0.607

CCOC(=O)c1ccc2nc(N=CNO)sc2c1
inactive: S. cerevisiae deletion strains, locus YAR019C, strain CDC15, stronger effect = lower value 0.948 | S. cerevisiae deletion strains, locus YBL105C, strain PKC1, stronger effect = lower value 0.94 | S. cerevisiae deletion strains, locus YBR135W, strain CKS1, stronger effect = lower value 0.947 | S. cerevisiae deletion strains, locus YBR136W, strain MEC1, stronger effect = lower value 0.951 | S. cerevisiae deletion strains, locus YBR160W, strain CDC28, stronger effect = lower value 0.954 | S. cerevisiae deletion strains, locus YDL017W, strain CDC7, stronger effect = lower value 0.953 | S. cerevisiae deletion strains, locus YDL028C, strain MPS1, stronger effect = lower value 0.956 | [9] 0.973 | S. cerevisiae deletion strains, locus YDL108W, strain KIN28, stronger effect = lower value 0.946 | S. cerevisiae deletion strains, locus YDL132W, strain cdc53, stronger effect = lower value 0.946 | S. cerevisiae deletion strains, locus YDL214C, strain PRR2, stronger effect = lower value 0.905 | S. cerevisiae deletion strains, locus YDR052C, strain DBF4, stronger effect = lower value 0.961 | S. cerevisiae deletion strains, locus YDR054C, strain cdc34, stronger effect = lower value 0.938 | S. cerevisiae deletion strains, locus YDR226W, strain ADK1, stronger effect = lower value 0.958 | S. cerevisiae deletion strains, locus YDR477W, strain SNF1, stronger effect = lower value 0.913 | S. cerevisiae deletion strains, locus YER123W, strain YCK3, stronger effect = lower value 0.864 | S. cerevisiae deletion strains, locus YER133W, strain GLC7, stronger effect = lower value 0.888 | S. cerevisiae deletion strains, locus YFL009W, strain cdc4, stronger effect = lower value 0.938 | S. cerevisiae deletion strains, locus YFL029C, strain CAK1, stronger effect = lower value 0.951 | S. cerevisiae deletion strains, locus YFR003C, strain YPI1, stronger effect = lower value 0.951 | S. cerevisiae deletion strains, locus YFR019W, strain FAB1, stronger effect = lower value 0.909 | S. cerevisiae deletion strains, locus YFR028C, strain CDC14, stronger effect = lower value 0.967 | S. cerevisiae deletion strains, locus YGR040W, strain KSS1, stronger effect = lower value 0.919 | S. cerevisiae deletion strains, locus YGR052W, strain FMP48, stronger effect = lower value 0.983 | S. cerevisiae deletion strains, locus YGR092W, strain DBF2, stronger effect = lower value 0.771 | [10] 0.961 | S. cerevisiae deletion strains, locus YHR079C, strain IRE1, stronger effect = lower value 0.964 | S. cerevisiae deletion strains, locus YHR082C, strain KSP1, stronger effect = lower value 0.986 | S. cerevisiae deletion strains, locus YHR205W, strain SCH9, stronger effect = lower value 0.886 | S. cerevisiae deletion strains, locus YIL147C, strain SLN1, stronger effect = lower value 0.945 | S. cerevisiae deletion strains, locus YJL095W, strain BCK1, stronger effect = lower value 0.977 | S. cerevisiae deletion strains, locus YJL128C, strain PBS2, stronger effect = lower value 0.94 | S. cerevisiae deletion strains, locus YJL157C, strain FAR1, stronger effect = lower value 0.881 | S. cerevisiae deletion strains, locus YJR016C, strain ILV3, stronger effect = lower value 0.948 | S. cerevisiae deletion strains, locus YJR066W, strain TOR1 (second series), stronger effect = lower value 0.717 | S. cerevisiae deletion strains, locus YJR066W, strain TOR1, stronger effect = lower value 0.995 | S. cerevisiae deletion strains, locus YKL048C, strain ELM1, stronger effect = lower value 0.955 | S. cerevisiae deletion strains, locus YKL067W, strain YNK1, stronger effect = lower value 0.915 | S. cerevisiae deletion strains, locus YKL101W, strain HSL1, stronger effect = lower value 0.907 | S. cerevisiae deletion strains, locus YKL193C, strain SDS22, stronger effect = lower value 0.955 | S. cerevisiae deletion strains, locus YKL203C, strain TOR2, stronger effect = lower value 0.958 | S. cerevisiae deletion strains, locus YLR113W, strain HOG1, stronger effect = lower value 0.988 | S. cerevisiae deletion strains, locus YLR133W, strain CKI1, stronger effect = lower value 0.922 | S. cerevisiae deletion strains, locus YLR403W, strain SFP1, stronger effect = lower value 0.879 | S. cerevisiae deletion strains, locus YML070W, strain DAK1, stronger effect = lower value 0.892 | S. cerevisiae deletion strains, locus YMR001C, strain CDC5, stronger effect = lower value 0.951 | S. cerevisiae deletion strains, locus YMR205C, strain PFK2 (second series), stronger effect = lower value 0.931 | S. cerevisiae deletion strains, locus YMR277W, strain FCP1, stronger effect = lower value 0.963 | S. cerevisiae deletion strains, locus YNL006W, strain LST8, stronger effect = lower value 0.945 | S. cerevisiae deletion strains, locus YNL020C, strain ARK1, stronger effect = lower value 0.911 | S. cerevisiae deletion strains, locus YNL161W, strain CBK1, stronger effect = lower value 0.951 | S. cerevisiae deletion strains, locus YNL183C, strain NPR1, stronger effect = lower value 1 | S. cerevisiae deletion strains, locus YNL207W, strain RIO2, stronger effect = lower value 0.949 | S. cerevisiae deletion strains, locus YNL222W, strain SSU72, stronger effect = lower value 0.952 | S. cerevisiae deletion strains, locus YNL307C, strain MCK1 (second series), stronger effect = lower value 0.926 | S. cerevisiae deletion strains, locus YOL078W, strain AVO1, stronger effect = lower value 0.958 | S. cerevisiae deletion strains, locus YOL136C, strain PFK27, stronger effect = lower value 0.892 | S. cerevisiae deletion strains, locus YOR061W, strain CKA2, stronger effect = lower value 0.894 | S. cerevisiae deletion strains, locus YOR119C, strain RIO1, stronger effect = lower value 0.908 | S. cerevisiae deletion strains, locus YOR231W, strain MKK1, stronger effect = lower value 0.938 | S. cerevisiae deletion strains, locus YOR329C, strain SCD5, stronger effect = lower value 0.947 | S. cerevisiae deletion strains, locus YPL031C, strain PHO85, stronger effect = lower value 0.867 | S. cerevisiae deletion strains, locus YPL153C, strain RAD53, stronger effect = lower value 0.88 | S. cerevisiae deletion strains, locus YPL204W, strain HRR25, stronger effect = lower value 0.889 | S. cerevisiae deletion strains, locus YPL209C, strain IPL1, stronger effect = lower value 0.947 | S. cerevisiae deletion strains, locus YPL256C, strain CLN2, stronger effect = lower value 1.02 | S. cerevisiae deletion strains, locus YPR025C, strain CCL1, stronger effect = lower value 0.95 | S. cerevisiae deletion strains, locus YPR106W, strain ISR1, stronger effect = lower value 0.968 | S. cerevisiae deletion strains, locus YPR111W, strain DBF20, stronger effect = lower value 0.963 | S. cerevisiae deletion strains, strain NNK1, stronger effect = lower value 0.96 | S. cerevisiae deletion strains, strain TSCII, stronger effect = lower value 0.952

CCOC(=O)Cc1csc(N=CNO)n1
inactive: S. cerevisiae deletion strains, locus YAL013W, strain DEP1, stronger effect = lower value 1.01 | S. cerevisiae deletion strains, locus YBR229C, strain ROT2, stronger effect = lower value 1.02 | S. cerevisiae deletion strains, locus YCL061C, strain MRC1, stronger effect = lower value 1.01 | [9] 1 | S. cerevisiae deletion strains, locus YDL134C, strain PPH21, stronger effect = lower value 1.02 | [1] 0.892 | S. cerevisiae deletion strains, locus YEL061C, strain CIN8, stronger effect = lower value 1.01 | [2] 1.02 | [3] 0.997 | [10] 0.999 | S. cerevisiae deletion strains, locus YHR087W, strain rtc3, stronger effect = lower value 1.04 | S. cerevisiae deletion strains, locus YJR043C, strain POL32, stronger effect = lower value 0.989 | S. cerevisiae deletion strains, locus YJR075W, strain HOC1, stronger effect = lower value 1.05 | S. cerevisiae deletion strains, locus YLR039C, strain RIC1, stronger effect = lower value 0.992 | S. cerevisiae deletion strains, locus YLR058C, strain SHM2 (second series), stronger effect = lower value 1.02 | S. cerevisiae deletion strains, locus YLR085C, strain ARP6, stronger effect = lower value 1.03 | S. cerevisiae deletion strains, locus YLR262C, strain YPT6, stronger effect = lower value 0.951 | S. cerevisiae deletion strains, locus YML094W, strain GIM5, stronger effect = lower value 1.02 | S. cerevisiae deletion strains, locus YMR219W, strain ESC1, stronger effect = lower value 1.02 | [4] 0.999 | [5] 1.03 | [6] 0.999 | [7] 1.01 | S. cerevisiae deletion strains, locus YNL298W, strain CLA4 (second series), stronger effect = lower value 1.05 | S. cerevisiae deletion strains, locus YNL322C, strain KRE1, stronger effect = lower value 1.01 | S. cerevisiae deletion strains, locus YNR030W, strain Alg12, stronger effect = lower value 1.03 | [8] 1.02 | S. cerevisiae deletion strains, locus YPL241C, strain CIN2, stronger effect = lower value 1.02 | S. cerevisiae deletion strains, locus YPR135W, strain CTF4, stronger effect = lower value 1.04 | S. cerevisiae strains, strain wild type, stronger effect = lower value 1.03
